# Screen size: about 3,300 compounds; about 20 (0.6%) were called active. The sample holds actives, similar compounds and a random draw of the others, so the mix is not that of the screen.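 The calls were made as follows: active = growth inhibition above 90%, meaning viable cell count cut by more than 90% versus vehicle controls; inactive = growth inhibition below 90%.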
# Experiment: HT29 colon tumor cell growth inhibition, primary screen, imaging, high content imaging, 72 h, CellTiter-Glo (AID 772);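 as to condensed nuclei: condensed means nuclear area below control median minus 1.5 SD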
# Conditions: HCS imaging cell count, at 10 µM, stronger effect = higher value; for condensed nuclei: measured here: percent cells with condensed nuclei
# [1] = measured here: ATP CellTiter-Glo viability
SMILES,growth inhibition,growth inhibition [1],condensed nuclei
CN1C(=O)N(c2ccccc2)C(Nc2nncs2)C1(C)C (centres undefined),-44.1% (inactive),-46.4%,5.92%
Cc1nc(Sc2cccn2C)c(C(F)(F)F)c(=O)[nH]1,26% (inactive),-42.6%,1.74%
CCOC(=O)CSc1nnc2n(Cc3ccccc3)c(=O)c3c4c(sc3n12)CCC4,17.8% (inactive),-5.86%,16.9%
CCCCC(CCC(=O)Nc1ccc(C(=O)OC)cc1)C(=O)O (centres undefined),37.5% (inactive),-7.18%,1.33%
Clc1ccc(-n2ncc3c(NCc4ccco4)ncnc32)cc1,90.8% (active),93.7%,40%
COc1ccc(N2CCN(c3oc(COc4ccc(Cl)cc4)nc3C#N)CC2)cc1,92.4% (active),87.2%,23.8%
CCOC(=O)c1c(C)n(C)c2ccc(O)c(S(=O)(=O)c3ccccc3)c12,0.86% (inactive),-12.9%,2.84%
Cc1c(C(=O)O)sc(=S)n1-c1ccccc1,46.5% (inactive),9.56%,3.47%
CC(=O)C1=C(NC(=O)c2ccccc2F)C[C@@H]2[C@H]1C2(C)C,-1.88% (inactive),-28.5%,2.19%
Cc1nc2ccccn2c(=O)c1CCN1CCC(C(=O)c2ccc(F)cc2)CC1,73.8% (inactive),86.5%,24.8%
N#Cc1nc(COc2ccc(Br)cc2)oc1N1CCCC1,31.9% (inactive),-4.22%,13.2%
CN1CCc2nc(SCC(=O)Nc3ccc(Cl)cc3)c(C#N)cc2C1,54.4% (inactive),55.6%,17.3%
Cc1c(CCC#N)c(N2CCN(C3CCCCC3)CC2)n2c(nc3ccccc32)c1C#N,32.8% (inactive),-4.95%,10.6%
Cc1ccc(SCc2nnc(N)s2)cc1,-4.01% (inactive),13.4%,15.1%
Cc1cccn2c(=O)c3cc(C#N)c(=N)n(Cc4ccncc4)c3nc12,10.6% (inactive),-4.36%,5.14%
O=C(O)c1cc2sccc2s1,33% (inactive),-8.08%,8.44%
C=CCOC(=O)C1=C(C)NC(SCC(=O)Nc2ccc(C)c(Cl)c2)=C(C#N)C1c1ccco1 (centres undefined),81.3% (inactive),81.8%,10.5%
COC(=O)C1=C(C)N=C2SC(C)C(=O)N2C1c1ccc(C(=O)OC)cc1 (centres undefined),-44.2% (inactive),-32%,6.05%
CCOC(=O)C1=C(N)n2c(s/c(=C\c3ccco3)c2=O)=C(C(=O)OC(C)C)C1c1ccco1 (centres undefined),50% (inactive),-8.27%,23.3%
N#CC1=C(N)OC2=C(C(=O)CCC2)C1CCc1ccccc1 (centres undefined),12% (inactive),-15.7%,5.15%
COC(=O)c1ccccc1NC(=O)CSc1nnc(-c2ccncc2)o1,11.7% (inactive),-27.3%,4.89%
COc1ccc(Cn2c(CCCO)nc3ccccc32)cc1OC,32.8% (inactive),6.64%,5.26%
CCN(CC)S(=O)(=O)c1cccc2c(N(C)C)cccc12,-83.5% (inactive),-46.3%,4.17%
CCCSc1nc(C)c(CC(=O)O)c(=O)[nH]1,-32.6% (inactive),-21%,3.23%
CCOC(=O)c1ccc(N=Cc2nc(-c3ccccc3)oc2OC(C)=O)cc1,6.56% (inactive),-17.5%,12.1%
CCOC(=O)c1sc(-n2[nH]c(C)cc2=O)nc1C,14.3% (inactive),-4.21%,1.46%

SMILES,growth inhibition,growth inhibition [1],condensed nuclei
CC1(C)CC(=O)C2=C(C1)Oc1nc3ccccc3cc1C2C(C#N)C#N (centres undefined),92.5% (active),71.1%,0%
CCCCCOc1ccccc1C(=O)NCC(=O)O,-69.1% (inactive),-28.9%,1.44%
S=C(N=Nc1ccccc1)NNc1ccccc1,5.63% (inactive),9.94%,9.9%
Cn1c(=O)c2c(nc(Br)n2Cc2ccc3ccccc3c2)n(C)c1=O,57.1% (inactive),9.53%,5.08%
CCc1[nH]c(=O)c(C#N)c2c1CSC(C)(C)C2,9.49% (inactive),-3.16%,4.45%
C=CCOC(=O)C1=C(C)OC(N)=C(C#N)C1c1ccoc1 (centres undefined),45.6% (inactive),21.7%,6.32%
C=CCOC(=O)C(C#N)c1nc2ccccc2nc1N1CCN(c2ccccc2OCC)CC1 (centres undefined),-8.05% (inactive),-23.8%,3.97%
Fc1ccccc1-c1nc(NCCCN2CCOCC2)c2ccccc2n1,92.5% (active),79%,14.3%
COC(=O)NC(Nc1sc2c(c1C(N)=O)CCCC2)(C(=O)OC)C(F)(F)F (centres undefined),-86.9% (inactive),-40.6%,3.2%
CCN(CC)C(=O)CSc1nc2ccccc2c(=O)n1CC1CCCCC1,65.6% (inactive),31.7%,18.9%
Cc1ccc2[nH]c3c(N4CCCCCC4)ncnc3c2c1,96.5% (active),96%,39.6%
Fc1ccc(C2C3=C(Nc4ncnn42)c2ccccc2OC3c2ccncc2)cc1 (centres undefined),61.8% (inactive),20.5%,17.7%
CC(=O)c1cc(C#N)c(SCc2ccncc2)nc1C,26.3% (inactive),11%,4.17%
O=C1C(=O)N(Cc2cccnc2)C(c2ccccn2)/C1=C(/O)c1ccc(Br)cc1 (centres undefined),-60.8% (inactive),-51.9%,3.93%
COC(=O)c1ccccc1NC(=O)C1COc2ccccc2O1 (centres undefined),16.2% (inactive),13.5%,13.5%
CC(NC(=O)NCc1cccnc1)(C(F)(F)F)C(F)(F)F,-58% (inactive),-34.9%,7.24%
Cc1ccccc1N1C(=O)CC(Sc2nnc(-c3ccccc3)o2)C1=O (centres undefined),-77.9% (inactive),-47.7%,3.38%
C=CCc1cccc(/C=N/n2cnnc2)c1O,34.7% (inactive),20.1%,13.3%
COc1cccc2c(=O)c(SC(F)(F)C(F)C(F)(F)F)c(C)[nH]c12 (centres undefined),94% (active),65.5%,36.9%
COc1ccc2[nH]c3c(N4CCN(Cc5ccc6c(c5)OCO6)CC4)ncnc3c2c1,20.7% (inactive),21%,1.08%
CC1(C)CC(=O)C2=C(C1)OC(N)=C(C#N)C2C1C=CCCC1 (centres undefined),59.5% (inactive),32.2%,3.5%
Cc1ccc(-c2nnc(-c3cccc(Br)c3)o2)cc1,20.1% (inactive),-5.25%,0%
CCO/C(C)=N/n1c2nc3ccccc3nc2c2c(=O)n(Cc3ccccc3Cl)c(C)nc21,-20.7% (inactive),-31%,2.79%
CCOC(=O)c1[nH]c2ccc(OC)cc2c1NC(=O)CCN1CCC(C)CC1,7.19% (inactive),8.59%,9.76%
CCOC(=O)CC(=O)CSc1nc2c(cc1C#N)CCCCCC2,-4.76% (inactive),-61.7%,6.69%
CCN(CC)CCN1C(=O)C(=O)/C(=C(/O)c2c(C)[nH]c(C(=O)OC)c2C)C1c1cccc(OC)c1 (centres undefined),-109% (inactive),-54.7%,4.61%

SMILES,growth inhibition,growth inhibition [1],condensed nuclei
COC(=O)[C@@H](N)Cc1ccc(O)cc1,-11.9% (inactive),12.5%,9.88%
COC(=O)c1ccc(-c2sc3nc(N4CCOCC4)c4c(c3c2N)CCCC4)o1,89.6% (inactive),82.9%,55.6%
Cc1cc(C(=O)O)c(CSc2ncn[nH]2)o1,-5.63% (inactive),-62.3%,6.05%
CN(C)CC(O)COc1ccc(C(C)(C)c2ccc(OCC(O)CN(C)C)cc2)cc1 (centres undefined),61.9% (inactive),98.3%,18.1%
Cc1cc(=O)oc(C)c1C(=O)NCC1CCCO1 (centres undefined),13.8% (inactive),8.51%,7.86%
CCN(CC)C(=O)C1CCN(c2ncnc3c2cnn3-c2ccc(C)cc2C)CC1,63.8% (inactive),64.7%,6.87%
CC12CCC(C(=O)NCCCN3CCOCC3)(OC1=O)C2(C)C (centres undefined),-26.1% (inactive),-11.1%,1.65%
Cc1cc(=O)oc(C)c1C(=O)NCCNC(=O)c1c(C)cc(=O)oc1C,5.17% (inactive),-5.21%,2.08%
O=C(NC1CCCCC1)N1CCSC1=Nc1ccccc1,54.8% (inactive),12.5%,9.09%
COc1ccc2[nH]c(C)c(C(=O)CN3CCc4cc(OC)c(OC)cc4C3)c2c1,-33.9% (inactive),-14.6%,2.58%
Cc1ccc(OCC(=O)NCC(=O)n2nc(C)cc2C)cc1,-54.1% (inactive),-44.3%,2.73%
COCCCn1c2nc3ccccc3nc2c2c(=O)n(-c3ccccc3OC)c(C)nc21,-36.8% (inactive),-45.7%,1.23%
CC1CCN(c2oc(-c3ccccc3Cl)nc2C#N)CC1,39.9% (inactive),-1.14%,4.72%
CC1(c2ccco2)NC(=O)NC1=O (centres undefined),16.9% (inactive),7.41%,12.6%
CCN(CC)Cc1cc(C(C)=O)ccc1OCC(C)C,-17.7% (inactive),-47.7%,2.8%
CCCCCNC(=O)C(C#N)c1nc2ccccc2nc1N1CC(C)OC(C)C1 (centres undefined),31% (inactive),-14.9%,8.13%
COc1cc2nc(N3CCN(C(=O)C4COc5ccccc5O4)CC3)nc(N)c2cc1OC (centres undefined),96% (active),83.5%,21.8%
CCOc1cccc(-c2nn3c(-c4ccco4)nnc3s2)c1,19.2% (inactive),-9.06%,6.05%
Cn1c(OCc2ccco2)nc2c1c(=O)n(Cc1ccc(Cl)c(Cl)c1)c(=O)n2C,-4.69% (inactive),-10%,6.05%
Cc1nc2sccn2c(=O)c1CCN1CCC(=C(c2ccc(F)cc2)c2ccc(F)cc2)CC1,93.1% (active),84.8%,24.1%
Cn1cc(Br)cc2nc(C(F)(F)F)nc1-2,1.5% (inactive),19.5%,22.8%
COC(=O)C1C(=O)CC(C)(O)C(C(=O)OC)C1c1ccccc1F (centres undefined),19% (inactive),-32.9%,2.72%
COCCCNc1nc(-c2ccncc2)nc2ccccc12,89.9% (inactive),86.6%,44.1%
Cc1nnc(C)n1/N=C/c1cccn1C,-26.9% (inactive),-16.7%,2.68%
Cc1cccc(-n2ncc3c(NCc4ccco4)ncnc32)c1,88.8% (inactive),83.6%,12.1%
C=CCc1cccc(/C=N/c2ncn[nH]2)c1O,-6.01% (inactive),-17.7%,2.92%
